Among the data in PubChem BioAssay (NCI) are growth inhibition values, retold here.

A short description of assay [1]: NCI Yeast Anticancer Drug Screen. Data for the rad50 strain (AID 155).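 Note: 0% = growth of vehicle-only cultures of the same strain.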 To be noted: S. cerevisiae rad50 strain growth inhibition; at 50.0 µM; hits give high values. Summed up: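 Vehicle-treated cultures provide the reference for the growth inhibition reported for compound-exposed, repair-deficient yeast.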
Assay [2] can be described thus: NCI Yeast Anticancer Drug Screen. Data for the mec2-1 strain (AID 157). To be noted: S. cerevisiae mec2-1 strain, at 50.0 µM, hits give high values. In outline: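 Compounds were applied to mec2-1 yeast cells. Their growth was then compared with that of vehicle-treated cultures to give growth inhibition.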
Assay [3] in a line: NCI Yeast Anticancer Drug Screen. Data for the sgs1 mgt1 strain (AID 161).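 Note: 0% = growth of cultures given vehicle only.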 To be noted: S. cerevisiae sgs1 mgt1 strain, at 50.0 µM, hits give high values. Summed up: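 Percent growth inhibition was derived by comparing compound-exposed mutant yeast with vehicle-exposed cultures. The strain carries alterations in DNA damage repair.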
Assay [4] in a line: NCI Yeast Anticancer Drug Screen. Data for the cln2 rad14 strain (AID 165).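 Note: 0% = growth equal to vehicle treated cultures.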 To be noted: S. cerevisiae cln2 rad14 strain, at 50.0 µM, hits give high values. Summed up:
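Strain: cln2 rad14 yeast, altered in cell cycle control and DNA damage repair. Read-out: growth inhibition vs vehicle.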

A short description of assay [5]: NCI Yeast Anticancer Drug Screen. Data for the bub3 strain (AID 167). Particulars: S. cerevisiae bub3 mutant strain, at 50.0 µM, hits give high values. In outline: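 Mutant yeast screening strain plus compound; vehicle-treated cultures serve as the 0% inhibition reference.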
Assay [6] is described as follows: NCI Yeast Anticancer Drug Screen. Data for the mlh1 rad18 strain (AID 175). To be noted: S. cerevisiae mlh1 rad18 strain growth inhibition; at 50.0 µM; hits give high values. Summed up:
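A repair-deficient yeast strain is exposed to test compound, and growth is scored relative to vehicle-treated controls.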

Compounds without any hit were thinned out: in the full panel of roughly 79,000, 15% have a hit. Unmarked numbers belong to inactive results. Active and inactive are the calls of the source. Cut-off read from the data, not from the text of the source: active = growth inhibition above about 70%; inactive = the rest.

With `CC(CCc1cccc2ccccc12)C(=O)O` (stereo not given), the growth inhibition in assay [1] was 29.6%; in assay [2] it was 30.4%; in assay [3] it was 28.9%; in assay [4], 26.1%; in assay [5], 30.3%; in assay [6] it was 43.3%.
With `CCCc1nc2ccccc2c(=O)n1/N=C/c1ccc(Cl)cc1`, the growth inhibition in assay [1] is 0.5%; in assay [2] it was 7.3%; in assay [3] it was -0.4%; in assay [4], 5.7%; in assay [5] it was 0.9%; in assay [6], 7.95%.
As for `NC(=O)c1nnc2ccc(F)cc2c1N`, the growth inhibition in assay [1] was -35.2%; in assay [2], -37%; in assay [3], -23.2%; in assay [4], -2.55%; in assay [5], -9.35%; in assay [6], -27.2%.
On to `CCCCCN(CCCCC)C(=S)[S-].CCCCCN(CCCCC)C(=S)[S-].[Zn]`, for which the growth inhibition in assay [1] is 72.7% (active); in assay [2], 53.6%; in assay [3] it was 72.1% (active); in assay [4] it was 46.4%; in assay [5], 42.1%; in assay [6], 60.8%.
In the case of `Cc1cccc(C[P+](C/C=C/c2ccccc2)(c2ccccc2)c2ccccc2)c1`, the growth inhibition is 98.8% (active) in assay [1]; 99.7% (active) in assay [2]; 99.7% (active) in assay [3]; 99% (active) in assay [4]; 99.5% (active) in assay [5]; 99.5% (active) in assay [6].
Turning to `O=[N+]([O-])c1ccccc1C=NC12CC3CC(CC(C3)C1)C2`, the growth inhibition in assay [1] is 15%; in assay [2], -9.15%; in assay [3], 9.95%; in assay [4], -49.2%; in assay [5], -15.3%; in assay [6], 3.45%.
As to `COC(=O)CC1C2C=CN(C(=O)OC)N(C(=O)OC)C21` (stereo not given), the growth inhibition in assay [1] is -3.3%; in assay [2], 4.25%; in assay [3] it was 6.35%; in assay [4] it was 10.8%; in assay [5], 5.7%; in assay [6] it was 3.9%.
With `O=S(=O)(N/N=C(/CC/C(=N\NS(=O)(=O)c1ccccc1)c1ccccc1)c1ccccc1)c1ccccc1`, the growth inhibition in assay [1] was 27.7%; in assay [2] it was 5.2%; in assay [3], 11.7%; in assay [4] it was 7.55%; in assay [5] it was -2%; in assay [6], 7.95%.
For `O=C1C(=O)N(C23CC4CC(CC(C4)C2)C3)C(=S)N1c1ccccc1`, the growth inhibition in assay [1] was -9.7%; in assay [2], -20.6%; in assay [3], -44.2%; in assay [4], -26%; in assay [5] it was -24.7%; in assay [6], -27.2%.
Consider `CCCCCCCCCCCC(=O)c1c(O)cccc1O`, for which the growth inhibition was -10.1% in assay [1]; -16.1% in assay [2]; 7.75% in assay [3]; 16.9% in assay [4]; 10.7% in assay [5]; -20.1% in assay [6].
Turning to `CN1N(c2ccccc2)C(=O)C2=NC=C(C(=O)c3ccccc3)C(=N)C21C` (stereo not given), the growth inhibition in assay [1] is 6.2%; in assay [2], -1.6%; in assay [3], 22.1%; in assay [4] it was 19.9%; in assay [5], 7.7%; in assay [6], 16.8%.
Turning to `c1ccc2c(c1)Cc1ccccc1-2`, the growth inhibition in assay [1] was 1.5%; in assay [2], -17.2%; in assay [3] it was -10.6%; in assay [4] it was -19.5%; in assay [5], -20.9%; in assay [6] it was -19.1%.
As to `CC(=O)OCCOC(=O)Nc1ccccc1`, the growth inhibition is 0.05% in assay [1]; -14.5% in assay [2]; -13.9% in assay [3]; -22.2% in assay [4]; -2.55% in assay [5]; -4.85% in assay [6].
In the case of `O=[N+]([O-])c1ccc(Cl)c(/C=C/c2ncccn2)c1`, the growth inhibition in assay [1] is 11.4%; in assay [2], 10.1%; in assay [3], 7.9%; in assay [4], -28.1%; in assay [5], -1.45%; in assay [6] it was 13.9%.
Turning to `O=C(c1ccccc1)c1cc(Cl)ccc1NCC(O)COc1ccc(Cl)cc1` (stereo not given), the growth inhibition is -12.8% in assay [1]; 7.05% in assay [2]; -33% in assay [3]; -12.6% in assay [4]; -0.45% in assay [5]; -10.1% in assay [6].
With `CC(=O)N1c2ccccc2C(C)(C)C1O` (stereo not given), the growth inhibition in assay [1] was 6.85%; in assay [2], 17.1%; in assay [3], -3.55%; in assay [4], -13.7%; in assay [5], -12.4%; in assay [6], 3.7%.
With `Fc1ccccc1-c1nc2ccccc2s1`, the growth inhibition in assay [1] was 45%; in assay [2], 3.75%; in assay [3], 19.3%; in assay [4] it was -3.45%; in assay [5], 6.05%; in assay [6], 28.3%.
On to `CC(C)NCC(O)COc1cccc2ccccc12` (stereo not given), for which the growth inhibition in assay [1] was 19.4%; in assay [2] it was -32.2%; in assay [3], 31.1%; in assay [4], 20.6%; in assay [5], 14.9%; in assay [6] it was 11.1%.
For `CSCCCN(CCCSC)CCCSC`, the growth inhibition in assay [1] is -12.6%; in assay [2], -12.9%; in assay [3], -0.3%; in assay [4], 5.5%; in assay [5] it was 4.5%; in assay [6], -26.6%.
Regarding `N/C(=N\C(=O)OCCOC(=O)/N=C(/N)c1ccccc1)c1ccccc1`, the growth inhibition in assay [1] is -3.5%; in assay [2], -8.5%; in assay [3] it was -6.05%; in assay [4] it was -20.5%; in assay [5], -3.1%; in assay [6], -27.1%.
